{"source": "PubChem BioAssay (NCI)", "note": "About 83,000 compounds went through this panel and 20% of them were active in at least one assay; those are over-represented in the sample as a whole.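 Percent growth is the endpoint: 0 to 100 indicates growth inhibition (40 means 60% inhibition), 0 means no net growth, and negative values indicate cell death.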 Unmarked numbers belong to inactive results. Active and inactive are the calls of the source. How the source made its calls: active means growth percent below 10; inactive means the rest."}
{"system": "KM12 colon", "assay": "NCI-60 one-dose screen, 48 h (100 = growth as untreated, 0 = no growth, -100 = all killed)", "conditions": "10 µM unless noted"}
{"smiles": "COC(=O)c1cc2oc(/C=N\\NC(=O)c3cc4oc(C)c(C)c4[nH]3)cc2[nH]1", "growth": "108%"}
{"smiles": "COc1cccc(-c2nc(-c3ccc(N)cc3)co2)c1", "growth": "99.2%"}
{"smiles": "CC(=O)c1nn(-c2ccccc2)c(=Nc2ccccc2)cc1C", "growth": "99%"}
{"smiles": "COc1cc(/C=C2\\CN(S(=O)(=O)c3ccc(C)cc3)C/C(=C\\c3cc(CN4CCOCC4)c(O)c(OC)c3)C2=O)cc(CN2CCOCC2)c1O", "growth": "-74.4% (active)"}
{"smiles": "CCOc1cc(/C=C/C(=O)C(C(=O)/C=C/c2ccc(OC(=O)CNc3nnc(C)s3)c(OCC)c2)C(=O)CNc2nnc(C)s2)ccc1OC(=O)CNc1nnc(C)s1", "growth": "-64.4% (active)"}
{"smiles": "O=C(N/N=C/c1cccc([N+](=O)[O-])c1)c1ccc(Br)o1", "growth": "109%"}
{"smiles": "O=C(CN1CCN(c2ccc(Cl)cc2)CC1)N1CCN(c2nnc(-c3ccccc3)c(-c3ccccc3)n2)CC1", "growth": "36.6%"}
{"smiles": "O=C1CNc2cc(Cl)ccc2N1", "growth": "103%"}
{"smiles": "Cc1cnc2nc(-c3ccc(N(C)C)cc3)cn2c1", "growth": "104%"}
{"smiles": "CCCCNCCCN(CCCC)CCCNCCCC", "growth": "107%"}
{"smiles": "C/C(=C\\CCc1ccoc1)CC/C=C(\\C)CCCC1COC(=O)C1", "note": "(centres undefined)", "growth": "93.3%"}
{"smiles": "O=C(c1ccccc1)c1ccc(Oc2ccc([N+](=O)[O-])cc2[N+](=O)[O-])cc1", "growth": "-17.8% (active)"}
{"smiles": "OCCN1CCN(CCCN2c3ccccc3Sc3ccc(C(F)(F)F)cc32)CC1", "growth": "9.9% (active)"}
{"smiles": "COP(=O)(OC)C(c1ccc(O)cc1)(c1ccc(O)cc1)c1ccc(O)cc1", "growth": "113%"}
{"smiles": "CC(=O)N1N=C(c2ccc(Nc3nc(NCCO)nc(NCCO)n3)cc2)CC1c1ccc(Cl)cc1", "note": "(centres undefined)", "growth": "100%"}
{"smiles": "[N-]=[N+]=NCc1cccc(/C(O)=C/C(=O)C(=O)O)c1", "growth": "97.4%"}
{"smiles": "O=C(COc1cccc(/C=C2\\Cc3ccccc3C2=O)c1)c1ccc(Cl)cc1", "growth": "105%"}
{"smiles": "O=[N+]([O-])c1ccc(N=Nc2c(Cl)cc(O)cc2Cl)cc1", "growth": "-39.8% (active)"}
{"smiles": "O=c1c2ccccc2c2nccn2c2cc(Cl)ccc12", "growth": "150%"}
{"smiles": "CCN(CC)CCCCCCCNc1c2ccc(Cl)cc2nc2ccc(OC)cc12", "growth": "-37.2% (active)"}
{"smiles": "COc1cccc(C2=NN(C(C)=O)C(c3cc(OC)c(OC)c(OC)c3)C2)c1", "note": "(centres undefined)", "growth": "35.9%"}
{"smiles": "O=C(c1ccccc1)C(CN1CCCCC1)c1ccccc1", "note": "(centres undefined)", "growth": "14.4%"}
{"smiles": "Nc1ccn(C2O[C@H](CO)[C@@H](O)[C@@H]2O)c(=O)n1", "note": "(some centres undefined)", "growth": "58.1%"}
{"smiles": "O=C(Nc1cccc(Cl)c1)Nc1cccc(Cl)c1", "growth": "43.6%"}
{"smiles": "COc1cccc(N2CCN(c3cccc(C)n3)CC2)c1", "growth": "110%"}
{"smiles": "Cc1cn(C(C=O)OC(C=O)CO)c(=O)[nH]c1=O", "note": "(centres undefined)", "growth": "103%"}
{"smiles": "CCOC(=O)CCC(=O)O[C@H]1[C@H](O[C@@H]2[C@@H](C)[C@H](O[C@H]3C[C@@](C)(OC)[C@@H](O)[C@H](C)O3)[C@@H](C)C(=O)O[C@H](CC)[C@@](C)(O)[C@H](O)[C@@H](C)C(=O)[C@H](C)C[C@@]2(C)O)O[C@H](C)C[C@@H]1N(C)C", "growth": "111%"}
{"smiles": "O=C(CNc1ccc2c(c1)C(=O)c1ccccc1C2=O)Nc1ccc2c(c1)C(=O)c1ccccc1C2=O", "growth": "-91.4% (active)"}
{"smiles": "O=c1[nH]c(N2CCC(Cc3ccccc3)CC2)nc2sc3c(c12)CCCC3", "growth": "100%"}
{"smiles": "Cn1cc(NC(=O)Nc2cc(C(=O)O)n(C)c2)cc1C(=O)O", "growth": "98.6%"}
{"smiles": "O=C(CN1CCN(c2ccc(Cl)cc2)CC1)N1CCN(c2nnc(-c3ccc(Cl)cc3)c(-c3ccc(Cl)cc3)n2)CC1", "growth": "63%"}
{"smiles": "O=C(Nc1ccc(Cl)cc1)Nc1ccccc1CNc1nc(Nc2ccc(OCCN3CCCC3)cc2)ncc1Cl", "growth": "11.3%"}
{"smiles": "CCCCCCCCCCOC(C)=O", "growth": "113%"}
{"smiles": "CCN(CC)CCNCC(=O)Oc1ccc(/C=C/C(=O)CC(=O)/C=C/c2ccc(OC(=O)CNCCN(CC)CC)c(OC)c2)cc1OC", "growth": "-19.5% (active)"}
{"smiles": "CC(=O)N1N=C(c2ccc(C(F)(F)F)cc2)CC1c1ccc2c(c1)OCO2", "note": "(centres undefined)", "growth": "89.2%"}
{"smiles": "O=C1CSC(c2ccccc2O)N1c1nnc(Cn2ccnc2)o1", "note": "(centres undefined)", "growth": "45.1%"}
{"smiles": "O=C(/C=C/c1cccc(Nc2ccnc3cc(Cl)ccc23)c1)c1ccc(Cl)cc1", "growth": "62.6%"}
{"smiles": "CC(NNC(=S)N1CCCCCC1)c1ccc2ccccc2n1", "note": "(centres undefined)", "growth": "34.9%"}
{"smiles": "O=C(Nc1nc(-c2ccc(Cl)cc2)cs1)c1cc(-c2ccc(Br)cc2)nc2ccc(Cl)cc12", "growth": "24.8%"}
